# Active and inactive are the calls of the source.
# Assays:
# [1] = system: Plasmodium falciparum Sir2 (PF13_0152, Sir2A); assay: Plasmodium falciparum Sir2A binding compounds – biochemical, small-molecule microarray, 635 nm fluorescence, primary screen (AID 1098); settings: fluorescence 635 nm, higher = more signal;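 note: score merges spot fluorescence intensity with its signal-to-noise ratio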
# [2] = probe aDKK1 binding to arrayed compounds – biochemical, biotinylated probe, 635/667 nm fluorescence, primary screen (AID 1099); settings: small-molecule microarray, higher = more signal;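 note: score merges 667nm spot fluorescence with signal to noise across triplicate slides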
# [3] = probe aCHRDL2 binding to arrayed compounds – biochemical, biotinylated probe, 635/667 nm fluorescence, primary screen (AID 1100); settings: small-molecule microarray, higher = more signal
# [4] = change in splice reporter luminescence, either direction, cell-based, HEK293, spliceosome inhibition project, primary screen (AID 1101); settings: HEK293 splicing luciferase reporter, 24 h, higher = more signal, called active from +8 up or from −8 down;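 note: HEK293 cells carrying a splicing-competent luciferase reporter gene; test concentration not given here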
# [5] = target: Fibroblast growth factor 10 (Homo sapiens) (UniProt O15520); assay: compounds binding fibroblast growth factor 10 – biochemical, small-molecule microarray, 635 nm fluorescence, primary screen (AID 1102); settings: FGF10 binding, fluorescence 635 nm, higher = more signal
# [6] = system: glycogen synthase kinase-3 (GSK3A per assay name; protocol says GSK3B); assay: compounds binding glycogen synthase kinase-3 – biochemical, small-molecule microarray, 635 nm fluorescence, GSK3A, primary screen (AID 1103); settings: fluorescence 635 nm, higher = more signal; note: the record names both GSK3A and GSK3B
# [7] = target: Epidermal growth factor receptor (Homo sapiens) (UniProt P00533); assay: compounds binding epidermal growth factor receptor – biochemical, small-molecule microarray, 635 nm fluorescence, primary screen (AID 1104); settings: EGFR binding, higher = more signal;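 note: score merges 667 nm emission intensity with spot signal to noise over triplicate slides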
# [8] = target: Follistatin-related protein 3 (Homo sapiens) (UniProt O95633); assay: compounds binding follistatin-related protein 3 – biochemical, small-molecule microarray, 635 nm fluorescence, primary screen (AID 1105); settings: FSTL3 binding, higher = more signal;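 note: score merges emission near 667 nm and signal to noise per printed spot across three slides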
# [9] = target: Dickkopf-related protein 1 (Homo sapiens) (UniProt O94907); assay: small molecules binding DKK1 protein – biochemical, small-molecule microarray, 635 nm fluorescence scan, primary screen (AID 1106); settings: higher = more signal;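 note: score merges emission near 667 nm with signal to noise over three replicate slides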
# [10] = system: Inhibin beta A chain (activin A); assay: small molecules binding activin A – biochemical, small-molecule microarray, 635 nm fluorescence scan, primary screen (AID 1107); settings: INHBA, higher = more signal;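 note: mouse activin A protein probed at 4.33 µg/mL on printed slides; score merges bound-protein fluorescence near 667 nm with spot signal-to-noise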
# [11] = system: Human papillomavirus type 1a protein E7 (residues 44-93); assay: small molecules binding HPV E7 44-93 – biochemical, small-molecule microarray, residues 44-93, 635 nm fluorescence, primary screen (AID 1108); settings: fluorescence 635 nm, higher = more signal;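 note: E7 fragment applied at 1 µg/mL in TBST for 1 h at 4 C; score combines spot fluorescence with its signal to noise ratio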
# [12] = hepatitis C replication reporter changes, two-sided – Huh7 cells, luciferase reporter, HCV replication inhibitor project, primary screen (AID 1109); settings: Huh7 HCV replicon luciferase reporter, 48 h; higher = more signal;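 note: huh7 hepatoma cells harbouring a luciferase neomycin HCV replicon reporter; luciferase luminescence as measure of HCV replicon replication; test concentration not given here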
# [13] = target: Left-right determination factor 2 (Homo sapiens) (UniProt O00292); assay: small molecules binding LEFTY2 protein – biochemical, small-molecule microarray, 635 nm fluorescence scan, primary screen (AID 1110); settings: higher = more signal
# [14] = target: Calmodulin-1 (Homo sapiens) (UniProt P0DP23); assay: small molecules binding calmodulin-1 with EGTA – biochemical, small-molecule microarray, Cy5-labelled CALM1, profiling panel (AID 1111); settings: Cy5-CALM1 binding fluorescence, higher = more signal;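 note: labelled calmodulin applied in Tris saline Tween buffer holding calcium plus EGTA and DTT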
# [15] = target: Calmodulin-1 (Homo sapiens) (UniProt P0DP23); assay: small molecules binding Ca-loaded calmodulin-1 – biochemical, small-molecule microarray, Cy5-labelled CALM1, plus calcium, artefact control for SMM control-protein annotation, profiling panel (AID 1112); settings: Cy5-CALM1 binding fluorescence, higher = more signal;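 note: score merges spot fluorescence with signal to noise from triplicate slides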
# [16] = probe aWnt5a binding to arrayed compounds – biochemical, biotinylated probe, 635/667 nm fluorescence, primary screen (AID 1113); settings: small-molecule microarray, higher = more signal;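 note: score merges 667 nm fluorescence intensity with signal-to-noise per printed feature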
# [17] = probe aShh binding to arrayed compounds – biochemical, biotinylated probe, 635/667 nm fluorescence, primary screen (AID 1114); settings: small-molecule microarray, higher = more signal;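 note: probe is biotin-labelled aShh protein from a stem cell growth factor screen; measures binding of labelled protein to compounds printed on the slide; score merges feature fluorescence at 667 nm with signal-to-noise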
# [18] = probe aNog binding to arrayed compounds – biochemical, biotinylated probe, 635/667 nm fluorescence, primary screen (AID 1115); settings: small-molecule microarray, higher = more signal;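 note: probe is biotinylated aNog protein used at 0.15 µg/mL for 1 h at 4 C; z-score combines 667 nm fluorescence of each spot with its signal to noise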
# [19] = target: Torsin-1A-interacting protein 1 (Homo sapiens) (UniProt Q5JTV8); assay: compound microarray binding of lysate hLAP1 – cell lysate, small-molecule microarray, COS7 lysate, 635/667 nm fluorescence, primary screen (AID 1116); settings: 635 nm fluorescence, higher = more signal
# [20] = target: Alpha-bungarotoxin (Bungarus multicinctus) (UniProt P60615); assay: compounds binding labelled alpha-BTX control protein – biochemical, small-molecule microarray, Alexa647 label, 635/667 nm fluorescence, artefact control for SMM control protein annotation, profiling panel (AID 1117); settings: alpha-BTX-A647 binding fluorescence, higher = more signal
# Sequence of Alpha-bungarotoxin (Bungarus multicinctus) (P60615 whole entry, looked up): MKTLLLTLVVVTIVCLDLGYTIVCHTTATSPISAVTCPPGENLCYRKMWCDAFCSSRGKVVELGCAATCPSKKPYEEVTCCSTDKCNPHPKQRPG
# Sequence of Follistatin-related protein 3 (Homo sapiens) (O95633 whole entry, looked up): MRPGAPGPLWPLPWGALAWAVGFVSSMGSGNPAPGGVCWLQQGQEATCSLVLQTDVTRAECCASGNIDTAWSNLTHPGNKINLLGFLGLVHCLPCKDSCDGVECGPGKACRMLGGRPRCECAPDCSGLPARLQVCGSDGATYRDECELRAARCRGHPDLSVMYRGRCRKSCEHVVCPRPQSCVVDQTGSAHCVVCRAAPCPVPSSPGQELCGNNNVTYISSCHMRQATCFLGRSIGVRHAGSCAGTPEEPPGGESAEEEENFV
# Sequence of Left-right determination factor 2 (Homo sapiens) (O00292 whole entry, looked up): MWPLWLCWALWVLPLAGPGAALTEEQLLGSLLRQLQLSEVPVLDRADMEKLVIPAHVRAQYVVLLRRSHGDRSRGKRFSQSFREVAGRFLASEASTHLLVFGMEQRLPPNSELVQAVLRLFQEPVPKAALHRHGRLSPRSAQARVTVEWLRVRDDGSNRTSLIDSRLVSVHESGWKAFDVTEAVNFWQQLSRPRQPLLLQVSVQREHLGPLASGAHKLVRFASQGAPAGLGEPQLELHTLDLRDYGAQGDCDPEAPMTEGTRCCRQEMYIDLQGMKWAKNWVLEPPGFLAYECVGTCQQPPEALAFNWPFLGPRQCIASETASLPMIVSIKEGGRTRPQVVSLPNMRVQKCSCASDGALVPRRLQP
# Sequence of Torsin-1A-interacting protein 1 (Homo sapiens) (Q5JTV8 whole entry, looked up): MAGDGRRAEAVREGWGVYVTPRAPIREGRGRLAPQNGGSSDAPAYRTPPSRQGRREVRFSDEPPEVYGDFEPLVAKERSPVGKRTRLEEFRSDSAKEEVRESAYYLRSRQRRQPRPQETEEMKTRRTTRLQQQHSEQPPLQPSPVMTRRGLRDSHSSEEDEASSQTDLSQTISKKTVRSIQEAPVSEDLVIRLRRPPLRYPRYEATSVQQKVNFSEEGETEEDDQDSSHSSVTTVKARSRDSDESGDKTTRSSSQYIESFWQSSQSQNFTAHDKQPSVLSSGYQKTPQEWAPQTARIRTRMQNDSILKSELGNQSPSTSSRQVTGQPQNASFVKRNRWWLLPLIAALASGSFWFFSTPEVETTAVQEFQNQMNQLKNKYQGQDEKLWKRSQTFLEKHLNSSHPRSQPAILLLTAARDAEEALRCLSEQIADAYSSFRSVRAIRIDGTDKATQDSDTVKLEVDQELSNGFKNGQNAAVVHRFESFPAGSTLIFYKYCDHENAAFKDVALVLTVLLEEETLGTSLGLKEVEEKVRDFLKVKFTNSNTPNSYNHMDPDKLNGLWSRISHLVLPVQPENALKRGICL
# Sequence of Epidermal growth factor receptor (Homo sapiens) (P00533 whole entry, looked up): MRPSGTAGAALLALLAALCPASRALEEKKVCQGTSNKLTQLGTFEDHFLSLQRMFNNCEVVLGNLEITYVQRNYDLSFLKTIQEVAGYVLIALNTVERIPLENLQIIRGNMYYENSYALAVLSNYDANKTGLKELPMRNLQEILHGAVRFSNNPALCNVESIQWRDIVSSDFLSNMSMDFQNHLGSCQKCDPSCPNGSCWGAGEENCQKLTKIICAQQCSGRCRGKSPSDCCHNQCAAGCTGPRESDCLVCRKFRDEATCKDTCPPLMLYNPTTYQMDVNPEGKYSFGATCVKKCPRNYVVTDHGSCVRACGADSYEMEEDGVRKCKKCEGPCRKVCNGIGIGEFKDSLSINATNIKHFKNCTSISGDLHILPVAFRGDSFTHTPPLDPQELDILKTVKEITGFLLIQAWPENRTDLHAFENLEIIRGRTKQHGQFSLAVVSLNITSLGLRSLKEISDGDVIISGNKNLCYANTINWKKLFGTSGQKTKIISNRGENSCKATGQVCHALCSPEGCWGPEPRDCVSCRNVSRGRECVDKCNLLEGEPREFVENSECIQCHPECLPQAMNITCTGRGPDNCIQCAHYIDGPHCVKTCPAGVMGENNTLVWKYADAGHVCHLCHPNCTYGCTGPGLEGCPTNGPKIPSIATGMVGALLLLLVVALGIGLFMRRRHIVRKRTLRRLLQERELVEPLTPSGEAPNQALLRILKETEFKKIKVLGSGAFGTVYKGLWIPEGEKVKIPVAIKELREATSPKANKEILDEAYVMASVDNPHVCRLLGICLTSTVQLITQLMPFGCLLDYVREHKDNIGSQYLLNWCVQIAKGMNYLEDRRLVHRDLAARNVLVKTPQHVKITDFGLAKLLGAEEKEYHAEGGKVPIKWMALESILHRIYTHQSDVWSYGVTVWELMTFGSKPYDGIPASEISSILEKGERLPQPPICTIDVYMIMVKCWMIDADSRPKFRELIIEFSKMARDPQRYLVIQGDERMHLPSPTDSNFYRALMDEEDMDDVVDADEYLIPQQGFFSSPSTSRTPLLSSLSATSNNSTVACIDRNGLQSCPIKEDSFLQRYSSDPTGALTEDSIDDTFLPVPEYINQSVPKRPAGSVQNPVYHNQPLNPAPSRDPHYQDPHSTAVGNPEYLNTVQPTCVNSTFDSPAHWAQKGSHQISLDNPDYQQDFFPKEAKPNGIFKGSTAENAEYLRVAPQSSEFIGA
# Sequence of Dickkopf-related protein 1 (Homo sapiens) (O94907 whole entry, looked up): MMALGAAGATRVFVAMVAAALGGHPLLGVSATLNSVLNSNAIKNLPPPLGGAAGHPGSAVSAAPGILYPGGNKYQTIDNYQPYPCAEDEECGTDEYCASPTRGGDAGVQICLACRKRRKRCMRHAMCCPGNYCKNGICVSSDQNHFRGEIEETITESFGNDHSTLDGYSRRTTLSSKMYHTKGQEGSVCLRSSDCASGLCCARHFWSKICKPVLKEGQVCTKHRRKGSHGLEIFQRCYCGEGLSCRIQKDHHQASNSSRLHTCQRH
# Sequence of Fibroblast growth factor 10 (Homo sapiens) (O15520 whole entry, looked up): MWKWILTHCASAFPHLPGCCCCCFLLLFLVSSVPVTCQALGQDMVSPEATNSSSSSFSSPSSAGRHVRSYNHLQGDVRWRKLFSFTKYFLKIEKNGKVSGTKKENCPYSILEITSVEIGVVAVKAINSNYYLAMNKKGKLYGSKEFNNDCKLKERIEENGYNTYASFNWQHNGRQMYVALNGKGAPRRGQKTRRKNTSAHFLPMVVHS
SMILES,composite z-score [1],composite z-score [2],composite z-score [3],z-score [4],composite z-score [5],composite z-score [6],composite z-score [7],composite z-score [8],composite z-score [9],composite z-score [10],composite z-score [11],z-score [12],composite z-score [13],composite z-score [14],composite z-score [15],composite z-score [16],composite z-score [17],composite z-score [18],composite z-score [19],composite z-score [20]
COc1ccc([Si](C)(C)[C@@H]2[C@@H](CC(=O)N(CCO)Cc3ccccc3)O[C@]3(C(=O)N(Cc4cccc(N5C(=O)c6cccc7cccc5c67)c4)c4ccccc43)[C@H]2C)cc1,1.5,-0.277,0.246,-1.11 (inactive),0.0691,-0.727,0.412,1.4,0.816,0.539,-0.726,-3.94,0.882,0.222,0.234,-0.1,-0.209,-0.424,0.566,0.389
CN(C)CCCCNC(=O)[C@@H]1C[C@@H]2C(=O)N[C@@H](Cc3ccccc3)C(=O)N2[C@@H]1c1cccc(OCCO)c1,0.769,0.0115,0.393,-1.88 (inactive),0.407,0.727,0.404,1.26,1.28,0.0765,1.34,4.01,1.24,-0.349,-0.125,-0.127,0.0952,-0.0721,0.0715,0.612
NC(=O)NCC#Cc1ccc2c(c1)[C@]1(C(=O)N2)[C@H](C(=O)O)[C@H]2C(=O)O[C@H](c3ccccc3)[C@H](c3ccccc3)N2[C@@H]1c1ccc(OCCO)cc1,1.49,0.0638,0.799,-0.253 (inactive),0.261,-0.547,-0.03,0.582,0.158,0.882,1.05,-0.327,-0.288,0.382,0.117,0.0077,0.13,-0.265,0.324,2.01
C=CCN1C(=O)[C@@]2(CCS(=O)(=O)c3ccccc3)N=C(c3ccc(OCCCO)cc3)O[C@H]2c2ccccc21,1.32,0.331,0.482,0.095 (inactive),0.69,1.33,0.958,1.14,0.822,1.18,1.42,-1.97,0.876,1.94,-0.313,0.0215,-0.304,0.906,0.791,1.22
C=CC[C@]1(C(=O)O)COC(c2ccc(OCCCO)cc2)=N1,1.58,-0.133,0.568,-0.565 (inactive),-0.0346,0.156,0.0943,0.406,0.117,0.888,0.549,0.183,0.268,0.0295,0.47,-0.0203,-0.138,-0.419,-0.0942,0.291
COC(=O)[C@@]1(Cc2ccccc2)[C@H]2c3cc(C(=O)N(C)C)n(Cc4c(CO)[nH]cc(C)c4=O)c3C[C@H]2CN1C(=O)c1ccccc1,0.42,0.183,0.528,1.06 (inactive),0.422,-0.0088,-0.0555,-0.237,-0.296,1.1,-0.0355,-0.898,-0.0086,0.278,0.0907,0.108,0.061,1.05,0.37,0.218
